Compound activity: PubChem, several laboratories
Arbovirus anti – antivirals against arbovirus infection. arbovirus infection cell-based antiviral screen. inhibition, % at 10 µM. 200,000 compounds, 0.37% hits. AID 1251; in the data active means inhibition above about 30%
Hck-Nef inh – blocks Nef-activated human Hck kinase. P08631. 220,000 compounds, 0.68% hits. inhibition, % at 20 µM. Recombinant Hck-YEEI plus Nef, Z-Lyte FRET kinase assay;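 active means Hck-Nef kinase inhibition above about 50%, limit read from the data; inactive means inhibition below that limit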;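 further: 0% = DMSO with Hck plus Nef and 100% = Hck alone without Nef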
Target sequence (P08631 whole entry, looked up): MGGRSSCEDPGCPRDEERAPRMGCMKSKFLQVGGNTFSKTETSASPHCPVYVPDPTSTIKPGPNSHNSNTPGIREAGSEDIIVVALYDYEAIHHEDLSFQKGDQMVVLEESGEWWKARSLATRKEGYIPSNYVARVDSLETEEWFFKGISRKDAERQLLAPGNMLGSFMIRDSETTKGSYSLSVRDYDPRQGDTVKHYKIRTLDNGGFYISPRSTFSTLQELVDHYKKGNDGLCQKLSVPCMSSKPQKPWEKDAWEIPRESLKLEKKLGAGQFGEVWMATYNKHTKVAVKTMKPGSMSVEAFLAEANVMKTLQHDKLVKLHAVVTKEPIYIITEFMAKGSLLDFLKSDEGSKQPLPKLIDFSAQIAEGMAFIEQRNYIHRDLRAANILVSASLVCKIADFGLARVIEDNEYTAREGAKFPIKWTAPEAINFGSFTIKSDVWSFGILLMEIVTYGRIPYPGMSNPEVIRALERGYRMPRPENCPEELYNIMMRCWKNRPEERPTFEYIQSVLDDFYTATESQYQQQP
EP2 modulator – EP2 receptor (human) modulation; P43116; induction, % at 25 µM; EP2-expressing cells, cAMP HTRF FRET, PGE2 co-stimulation; AID 940; 260,000 compounds, 0.83% hits;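 active means compounds whose cAMP rise, as percent of the full-agonist control response, exceeds 60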;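 further: rat C6 glioma line stably carrying human EP2 under a CMV promoter; the protocol text gives 20 µM as final concentration; 100% = response of wells given 1 µM PGE2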
PGE2 EP2 inh – inhibitors of human EP2 prostaglandin E2 receptor; C6 glioma cells expressing human EP2, cAMP TR-FRET; cells stimulated with saturating PGE2; inhibition, % at 25 µM; 260,000 compounds, 0.52% hits;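 active means percent inhibition above 40 after rounding to a whole number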;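 further: rat C6 glioma host cells with rolipram phosphodiesterase inhibitor present; the protocol text gives 20 µM as final concentration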
p97 inhibitor – inhibitors of human p97 ATPase; 220,000 compounds, 0.42% hits; inhibition, % at 8 µM; P55072; recombinant p97 ATPase, Kinase-Glo ATP luminescence, 3 h; in the data active means inhibition above about 15%;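 further: 0% = DMSO vehicle and 100% = wells lacking enzyme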
Hck-Nef confirm – confirmation of Hck-Nef kinase inhibitors; Recombinant Hck-YEEI:Nef, Z-Lyte FRET kinase assay; 1,300 compounds, 28% hits; shares compounds with Hck-Nef inh; calls only at 10 µM;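 active means average inhibition of at least 50%, with Z-scores no higher than 3 in both the phospho-tyrosine peptide and fluorescence counterscreens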
The depositor's hits bear a star; i = inactive; . = no result shown; + = active, no number. Sampled rows, rich in hits. Any-hit rate of the full collection: about 2.4%.

SMILES	Arbovirus anti	Hck-Nef inh	EP2 modulator	PGE2 EP2 inh	p97 inhibitor	Hck-Nef confirm
Cc1cc(C)c(NC(=O)C(=O)NCCN2CCOCC2)c(C)c1	.	.	13	10	.	.
COc1ccc(C(=O)N2CCCC(C(=O)N3CCCCCC3)C2)cc1 (stereo unspecified)	7	57*	-5	-1	-1	i
NC(N)=Nc1ccc(-c2ccc(N=C(N)N)cc2)cc1	.	.	17	48*	.	.
O=C(/C=C\c1ccco1)NC(=S)Nc1ccccc1O	.	59*	-59	16	9	i
COC(=O)c1cc(Br)c(=O)n(-c2ccccn2)c1	7	2	7	12	4	.
O=C(CCN1CCCCCC1)c1ccccc1	-2	-8	-7	52*	4	.
COc1cc(OC)cc(C(=O)N[C@H](C(=O)OCC(=O)Nc2sccc2C#N)C(C)C)c1	0	36	-24	0	-5	.
COc1cc(/C=C2\SC(c3ccc(C)cc3)=NC2=O)ccc1O	-8	-1	-24	13	5	.
C[n+]1c(/C=C/c2ccc3c(c2)OCO3)ccc2ccccc21	-2	-3	5	4	-4	.
CC1=NN(CCC#N)C(=O)/C1=C/c1ccc(N(C)C)cc1	14	10	-32	6	-11	.
CCOC(=O)c1c(O)c2c(n(Cc3ccco3)c1=O)CCCC2	31*	-3	10	8	-1	.
CC(C)N(CCC(=O)c1ccc2ccccc2c1)Cc1ccccc1	.	.	-11	76*	.	.
CCN(CC)c1ccc(NC(=O)Cn2c(C(C)NC(=O)c3ccc(C)cc3)nc3ccccc32)cc1 (stereo unspecified)	-2	83*	-5	3	2	+
Cc1nn(Cc2ccncc2)c(=O)c2cc3sccc3n12	.	.	-39	9	.	.
COCCCn1c(SCC(=O)Nc2cccc(C)c2C)nc2ccccc2c1=O	.	.	48	5	.	.
CN(C)C(=O)CSc1nnc2c3ccccc3nc(C(C)(C)C)n12	.	.	-24	10	.	.
COc1cc(/C=C(/C#N)c2nc3ccccc3[nH]2)ccc1OCc1ccc(C(=O)O)o1	1	56*	-14	6	5	+
COC(=O)c1ccc(C(=O)OC)c(N)c1	-3	86*	11	3	2	.
CC(=O)O[C@]1(C)CC[C@@]23CC1C(C)(C)[C@@H]2CC[C@H]3C	.	.	49	12	.	.
CN=c1scc(-c2ccccc2F)n1/N=C/c1ccc(O)c(O)c1O	-7	122*	-39	14	-4	i
CC(Oc1ccc(-n2cnnn2)cc1)C(=O)O (stereo unspecified)	5	75*	7	6	2	i
CC(NC(=O)c1nccc2ccccc12)c1nc(-c2cccnc2)n[nH]1 (stereo unspecified)	.	.	-41	10	.	.
Cc1ccc(-c2nnn(CC(=O)NC3CC3)n2)o1	.	.	-18	9	.	.
Cc1ccccc1OCCCn1cnc2ccccc21	.	.	-6	5	.	.
Cc1cc2c(s1)c1cnn(CC(=O)N3C(C)CCCC3C)c(=O)c1n2C (stereo unspecified)	.	.	-68	.	.	.
SMILES	Arbovirus anti	Hck-Nef inh	EP2 modulator	PGE2 EP2 inh	p97 inhibitor	Hck-Nef confirm
COc1cccc2c(=S)c(CCC(C)=O)c(C)[nH]c12	1	6	63*	7	8	.
COc1ccc(N=C2NC(=O)/C(=C/c3ccc(O)c(OC)c3)S2)cc1	-14	30	-32	0	4	.
CCOC(=O)C1=C(C)N(C)C(c2ccccc2)(C(F)(F)F)NC1=O (stereo unspecified)	.	.	-18	43*	.	.
COc1cc2ncnc(NCc3ccc(C)o3)c2cc1OC	0	78*	-22	4	2	i
Clc1ccc(/C=N/Nc2ncnc3nc[nH]c23)cc1	.	84*	-35	2	-6	+
CCCNC(=O)COC(=O)c1cc2c(=O)n3ccccc3nc2s1	11	51*	19	11	9	i
O=C(N=Nc1c(O)[nH]c2ccccc12)c1ccc(CN2CCOCC2)cc1	2	94*	-35	5	-3	+
O=C(O)[C@H]1CN(C(=O)CCc2ccco2)C[C@@H]1c1ccc(F)cc1	.	.	9	.	.	.
O=C1NC2(CCN(C(=O)CCc3nc4ccccc4s3)CC2)Oc2ccccc21	.	.	-17	.	.	.
N/C(=N\N=C\c1ccnc2ccccc12)SC1CC(=O)N(c2ccc(Br)cc2)C1=O (stereo unspecified)	-8	66*	-34	.	3	+
O=C(O)Cc1cc(I)c(Oc2cc(I)c(O)c(I)c2)c(I)c1	.	.	-4	7	.	.
Nc1ccc2oc(-c3cccc4ccccc34)nc2c1	-17	0	-36	26	-1	.
CCOC(=O)c1cc(C(C)=O)n2ccccc12	-10	3	22	7	6	.
CC(=O)OC1CCC2(C)C(=CCC3C2CCC2(C)C3CC3OC4(CCC(C)CN4)C(C)C32)C1 (stereo unspecified)	.	14	12	12	5	.
CCCSc1nc2c(cnn2-c2ccccc2)c(=O)n1N	.	76*	-38	5	-6	+
COc1ccccc1NC(=O)N(CCc1ccccc1C)Cc1cc2ccc(C)cc2[nH]c1=O	.	.	52	22	.	.
N#Cc1c2nc3ccccc3nc2n2cc(NC(=O)c3ccc(F)cc3)ccc12	-17	72*	-18	9	3	i
CC1C(c2ccc(F)cc2)=NOC1C(=O)N(C)Cc1nnc(-c2ccccc2)o1 (stereo unspecified)	.	.	-26	10	.	.
O=C(CN1CCC(c2ccccc2F)CC1)NCc1ccco1	.	.	-50	7	.	.
COc1ccc(/C=N/Nc2cn[nH]c(=O)c2Cl)cc1	7	72*	-15	7	3	+
COc1ccc(NC(=O)c2cc([N+](=O)[O-])ccc2O)cc1	-8	52*	-17	6	-14	i
Cc1ccc(-c2nc3cccnc3o2)cc1NC(=O)COc1ccc(Cl)cc1C	-13	62*	17	15	7	i
CCN(CCO)c1nc(SC)nc2c1sc1nc(-c3ccco3)c3c(c12)CCC3	-7	68*	13	8	11	i
Cc1ccc(/C=N/Nc2ncnc3nc[nH]c23)cc1	.	93*	9	9	-1	+
COC(=O)c1[nH]c(C)c(/C(O)=C2\C(=O)C(=O)N(CCN3CCOCC3)C2c2cccs2)c1C (stereo unspecified)	-14	.	36	8	.	.
